# Test results reported in PubChem BioAssay AID504332 (National Center for Advancing Translational Sciences (NCATS), 2011).
# Where “and” joins values, the source holds several entries; their conditions need not be identical. Identical values can stand only once. Among all 350,000 compounds or so, about 31,000 (8.9%) were called active. Inconclusive results (about 15%) are left out. Calls come from the whole dose curve; as a rule, active = well fitted inhibition curve with a large enough effect; inconclusive = small, poorly fitted or top-dose-only effect; inactive = no such curve, though single readings can be large or run the other way. What follows is part of a selection rich in actives, with near analogues and random picks from the rest. More than one record can exist for a structure, and the calls need not agree.
# Biological target: Histone-lysine N-methyltransferase EHMT2 (Homo sapiens) (UniProt Q96KQ7)
# Sequence (Q96KQ7 913-1193 limits assumed): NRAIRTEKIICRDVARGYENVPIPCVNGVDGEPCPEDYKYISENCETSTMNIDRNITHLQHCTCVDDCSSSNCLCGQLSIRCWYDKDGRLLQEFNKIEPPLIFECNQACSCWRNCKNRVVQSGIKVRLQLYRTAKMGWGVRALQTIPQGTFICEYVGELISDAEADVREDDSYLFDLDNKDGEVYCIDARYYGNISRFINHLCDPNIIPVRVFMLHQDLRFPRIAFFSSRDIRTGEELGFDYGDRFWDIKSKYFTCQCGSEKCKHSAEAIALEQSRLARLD
# Experiment: qHTS Assay for Inhibitors of Histone Lysine Methyltransferase G9a; note: nearly all actives have a fitted effect of over 75% in size
# Conditions: G9a H3K9 monomethylation, AlphaScreen, 2 h; series mostly up to 102 µM; activity, negative = inhibition: at the top concentration
# Description: Methylated lysines, on the N-terminal tails of histone proteins serve as epigenetic markers to recruit factors that can then modify local chromatin structure to lead to functional consequences. G9a and other members of the SUV39 family of the SET domain-containing superfamily of histone lysine methyltransferases (HMT) have been identified to specifically methylate Lys9 of histone H3 (H3K9). G9a catalyzes the mono- and di-methylation of H3K9 in mammalian euchromatic regions, where the resulting H3K9me2 is indicative of transcriptional repression. […] The inhibition of G9a will result in transcriptional activation and work synergistically with DNA methyltransferase and histone deacetylase inhibitors, to kill cancer cells. This qHTS assay for identification of G9a inhibitors is a chemiluminescence based AlphaScreen (PerkinElmer). Methylation of biotinylated-histone peptide is measured through specific antibody-based detection, in conjunction with streptavidin-coated donor and anti-IgG antibody-coated acceptor beads. The method is particularly well suited for detection of inhibitors acting by the desired histone peptide competitive mechanism and is applicable to testing other HMTs. Although AlphaScreen has significant advantages with its utility in a variety of epigenetic target assays, the primary screening data provided in this deposition should be used with caution due to the prevalence of screening artifacts. An AlphaScreen counterscreen is highly recommended to be run against any putative actives to eliminate non specific artifacts. Alternatively, one can use other AlphaScreen assays in PubChem to filter out promiscuous hits. Quinn et al. A chemiluminescence-based method for identification of histone lysine methyltransferase inhibitors. Mol Biosyst 6(5): 782-8. 2010. PMID: 20567762 [2] Baell,Holloway. New substructure filters for removal of pan assay interference compounds (PAINS) from screening libraries and for their exclusion in bioassays. J Med Chem. 53(7):2719-40. 2010. PMID: 20131845 NIH Molecular Libraries Probe Production Network [MLPCN] NIH Chemical Genomics Center [NCGC] Structural Genomics Consortium (SGC) NIH Grant: 5U54 MH084681-02
# To each well of a 1,536w plate, 2ul of HMT enzyme (final 20nM) were added, using a nanoliter dispenser. The G9a- and GLP-inhibitor BIX-01294 (CID: 25150857) are used as an intraplate control, with a 16-point titration in duplicate. A Kalypsys pin-tool transferred 23nl of library compound solution in DMSO to each well. Following a 15 min incubation of enzyme with compounds at room temperature, 1ul mixture of b-H3K9 peptide substrate (final 500nM) and SAM cofactor (final 20uM) were added. Reactions were allowed to proceed at room temperature for 2 hours. Methylated b-H3K9 peptide product was detected with 0.5 ug/mL rabbit polyclonal anti-monomethyl histone H3K9 antibody (Abcam Inc., Cambridge, MA) and 20 ug/mL each streptavidin-coated donor and anti-rabbit IgG acceptor AlphaScreen beads. Antibody and beads were added in a 1ul dispense, for a final volume of 4ul, and plates were incubated, protected from the light, for 10 min at room temperature. Microplates were then read on an EnVision multilabel plate reader using the 1,536 plate HTS AlphaScreen aperture (excitation time 80 ms, measurement time 240 ms).
# % is set by controls: 0 for no effect and ±100 for the full control effect; potency is the fitted concentration of half-maximal effect.
Structure (SMILES),"activity, negative = inhibition",Potency
O=C(Cn1c(=O)n(CC2CS2)c2ccccc21)N1CCCCC1 (stereo unspecified),-40.4% (inactive),
CC(C)c1ccc(-n2c(O)c(/C=N/N3CCOCC3)c(=O)[nH]c2=S)cc1,,50.1 µM (active)
COP(=O)(NS(=O)(=O)c1ccccc1)OC,-8.09% (inactive),
CC1C2Cn3c(nc4ccccc43)C1N(C)O2 (stereo unspecified),11.2% [at 12.7 µM] (inactive),
Cc1ncsc1CCCl,,inactive and 23.8 µM (active)
Cc1ccc(-c2nc3ccccc3c(=O)n2-c2ccc(Br)cn2)cc1,inactive,
CC(=O)c1ccc(-c2ccc(Cn3c(C)nc4cc(N)c(C)nc43)cc2)cc1,,15.8 µM (active)
O=C1NC(=O)N(Cc2ccco2)C(=O)/C1=C\c1ccc(-c2ccc(F)cc2)o1,,12.6 µM (active)
CCN1C[C@]2(C)CC[C@H](O)[C@@]34[C@@H]5CC6[C@@H](OC)C[C@@](O)([C@@H]5[C@@H]6O)[C@H](C[C@@H]23)[C@H]14,28.6% [at 21.5 µM] (inactive),
CSC1=NP(=S)(SC)N(C)c2nc3n(c21)CCC3 (stereo unspecified),inactive,
O=C(CCCn1c(=O)[nH]c2cc(Cl)ccc2c1=O)N1CCC2(CC1)OCCO2,-2.1% (inactive),
CC12CN3CC(C)(CN(C1)C3c1cccs1)C2 (stereo unspecified),-3.29% (inactive),
CCN1c2nc3c(C)cccn3c(=O)c2CC2(C(=O)N(C)C(=O)N(C)C2=O)C1C (stereo unspecified),7.48% [at 12.7 µM] (inactive),
O=C(c1cc(S(=O)(=O)N2CCOCC2)ccc1F)N1CCC2(CC1)OCCO2,-11% [at 12.7 µM] (inactive),
CC(C)c1c(CN(C)C(C)Cc2ccccc2)n(C)n(-c2ccccc2)c1=O (stereo unspecified),6.73% [at 59 µM] (inactive),
CC[C@]1(C)CC(=O)NC1=O,-2.16% [at 12.7 µM] (inactive),
c1ccc(Cc2nn3c(Cn4cnc5ccccc54)nnc3s2)cc1,,3.16 µM (active)
O=[N+]([O-])c1ccc(C2C3C(c4ccccc4)=NC4(CCCCC4)N32)cc1 (stereo unspecified),-20.1% (inactive),
ClC(Cl)(Cl)c1ccccc1,-20.6% [at 0.501 µM] (inactive),
N#CC(C#N)=Cc1cc(O)c(O)c([N+](=O)[O-])c1,,14.1 µM (active) and 15.8 µM (active)
O=C(COC(=O)c1ccccc1)Nc1ccc(Cl)cc1C(=O)c1ccccc1,0.53% (inactive),
COC(=O)C1=C(c2c(C)noc2C)C[C@@H]2CC[C@H]1N2C(=O)NCc1ccc2c(c1)OCO2,-4.27% [at 0.501 µM] (inactive),
c1csc(CN2CC3(CCNCC3)C2)n1,-16.9% [at 12.7 µM] (inactive),

Structure (SMILES),"activity, negative = inhibition",Potency
COc1ccc(-c2nn(CCC#N)cc2C(=O)O)cc1,-18.2% (inactive),
CCN(CC)P(=O)(Oc1cccc(C)c1)N(CC)CC,-21.3% (inactive),
CCOC(=O)c1c(-c2ccccc2)oc2ccc(OC(=O)N(C)C)cc12,6.28% [at 12.7 µM] (inactive),
CCOC(=O)C1=C(C)OC(N)=C(C(=O)OC)C12C(=O)Nc1ccc(Br)cc12 (stereo unspecified),8.25% [at 2.33 µM] (inactive),
COc1cc(C(c2c(O)c3ccccc3oc2=O)c2c(C)n(C)n(-c3ccccc3)c2=O)ccc1O (stereo unspecified),,44.7 µM (active)
CCCCC(=O)N/N=C/c1c(O)n(CCC2=CCCCC2)c(=O)[nH]c1=O,-31.3% (inactive),
COC(=O)C1=C(c2ccc(F)cc2OCc2ccccc2)C[C@@H]2CC[C@H]1N2C(=O)NCc1ccc(OC)c(OC)c1,-8.71% [at 0.501 µM] (inactive),
O=C(NC(=S)N1C[C@H]2C[C@H](C1)c1cccc(=O)n1C2)c1ccc(F)cc1,,35.5 µM (active)
Nc1ccc([N+](=O)[O-])cc1,6.3% [at 0.501 µM] (inactive),
COC(=O)C1=C(c2ccc(Cl)c(C(F)(F)F)c2)C[C@@H]2CC[C@H]1N2C(=O)NC(C)C,11.8% [at 2.33 µM] (inactive),
COC(=O)C1=C(c2ccccc2OCc2ccccc2)C[C@@H]2CC[C@H]1N2C(=O)NCc1ccc(OC)cc1,-7.46% [at 2.33 µM] (inactive),
CCN1C(=O)C(=Cc2c(C)n(CC(=O)NCC3CCCO3)c3ccccc23)C(=O)N(CC)C1=S (stereo unspecified),,39.8 µM (active)
O=C(Cc1ccccc1)N1CCN(C2CCCCCC2)CC1,,31.6 µM (active)
NC(=O)Cn1cc(C(=O)c2ccccc2F)c2ccccc21,24.1% (inactive),
CCC(=O)CC(c1ccc([N+](=O)[O-])cc1)c1c(O)c2ccccc2oc1=O (stereo unspecified),-41.4% (inactive),
C[C@@]12CC[C@H]3[C@@H](CC[C@]4(O)C[C@H](O)CC[C@@]34C=O)[C@]1(O)CC[C@@H]2C1=CC(=O)OC1,21.4% [at 21.5 µM] (inactive),
OC(CNC1CCCCC1)c1ccccc1 (stereo unspecified),2.5% [at 12.7 µM] (inactive),
Cc1ccc(-c2cc(C(=O)N3CCC4(CC3)OCCO4)no2)cc1,-1.09% (inactive),
c1ccc2c(c1)[I+]c1ccccc1-2,-19.1% [at 12.7 µM] (inactive),
CN(C)C(=O)Oc1ccc2c(c1)O/C(=C\c1ccccc1)C2=O,-35.3% (inactive),
CN1CCN(C(=O)COc2ccc(C(C)(C)C)cc2Br)CC1,-8.26% (inactive),
CN1CCCC(=C(c2cccs2)c2cccs2)C1,-17.6% [at 12.7 µM] (inactive),
c1csc(CN2CCCC3(CCNCC3)C2)n1,7.82% [at 12.7 µM] (inactive),
